Source: PubChem BioAssay
Active and inactive are the calls of the source.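 Rule for the calls: active = Her2 level under about 52% in both replicate screens, with viability over 70% of control (limit read from the data); inconclusive = Her2 under the limit in one screen only, or viability under 70%; inactive = Her2 level above the set limit.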

Test system: not listed separately
Assay: Her2 expression decrease, cell viability multiplex – SKBR3 breast tumor cells, AlphaScreen, ATP viability, primary screen (AID 461);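 for Her2 level: lower value means less Her2 protein in the cells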;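 for viability: percent of carrier control wells set as 100% viability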
Details: SKBR3 Her2 protein level, 18-24 h, measured here: SKBR3 viability, ATP luminescence, at 10 µM

Q: With `Cc1cc2c(c(=O)o1)C(Cc1ccccc1)C(C#N)=C(N)O2` (stereo not given) as the molecule, how does the viability read?
A: The viability was 94%.

Q: Which viability does the source give for `O=C(C1CC1)N1CCC(c2nc(-c3ccc(S(=O)(=O)NCC4CCCO4)cc3)no2)CC1` (stereo not given) here?
A: The viability was 74.5%.

Q: With `N#Cc1c(NC(=O)CSc2nc(N)cc(=O)[nH]2)sc2c1CCCCCC2` as the molecule, how does the viability read?
A: The viability was 104%.

Q: Which viability does the source give for `O=C(NCCCNC1CCCCC1)c1ccc(/C=N/O)nc1` here?
A: The viability was 84%.

Q: With `CCOC(=O)CNC(=O)CSc1ncnc2c1cnn2Cc1ccccc1` as the molecule, how does the viability read?
A: Its viability is 96%.

Q: With `CCn1nc(CC(=O)Nc2nnc(CC(=O)N3CCCCC3)s2)c2ccccc2c1=O` as the molecule, how does the viability read?
A: Its viability is 96%.

Q: With `C/C(N)=C(/C#N)C(=O)COC(=O)c1cc(C)n(-c2ccc(F)cc2)c1C` as the molecule, how does the viability read?
A: The viability was 91%.

Q: With `COc1cc(CNc2ccc(N3CCOCC3)c(C(=O)O)c2)ccc1OCC(N)=O` as the molecule, how does the viability read?
A: Its viability is 106%.

Q: With `Cc1oc(C(=O)O)cc1CSCc1cc(C(=O)O)c(C)o1` as the molecule, how does the viability read?
A: The viability was 104%.

Q: Which viability does the source give for `c1ccc(CN2C3=NCCCN3c3ccccc32)cc1` here?
A: The viability was 79%.

Q: With `COc1ccc(OC)c(NC(=O)CSc2nc3ccccc3c(=O)n2CCNC(C)=O)c1` as the molecule, how does the viability read?
A: Its viability is 118%.

Q: For `Cc1cccc(CS(=O)(=O)Cc2ccc(C(=O)NCC3CCCO3)o2)c1` (stereo not given), which viability is on record?
A: The viability was 85.5%.

Q: Which viability does the source give for `COc1ccccc1N1CCN(C(=O)c2oc3cc(C)c(C)cc3c2C)CC1` here?
A: The viability was 117%.

Q: Which viability does the source give for `COc1cccc(NC(=O)COC(=O)c2ccco2)c1` here?
A: The viability was 112%.

Q: For `COCCNC(=O)c1c(N)n(CCC2=CCCCC2)c2nc3ccccc3nc12`, which viability is on record?
A: The viability was 102%.

Q: Which viability does the source give for `Cc1ccccc1C(=O)Nc1c(C(=O)N2CCCC2)cnn1-c1ccccc1` here?
A: Its viability is 112%.

Q: Which viability does the source give for `O=C(Cn1cnc2c(nnn2Cc2ccc(Cl)cc2)c1=O)NCC1CCCO1` (stereo not given) here?
A: The viability was 120%.

Q: Which viability does the source give for `Cc1nc2ncnn2c(N2CCC(C(=O)NC3CCCC3)CC2)c1Cc1ccccc1` here?
A: The viability was 88%.

Q: Which viability does the source give for `COCCn1nnnc1C(C(C)C)N1CCN(C(=O)c2ccco2)CC1` (stereo not given) here?
A: The viability was 92.5%.

Q: Which viability does the source give for `CCOc1cc(-c2nc3ccccn3c2NCC2CCCO2)ccc1O` (stereo not given) here?
A: The viability was 69.5%.

Q: For `O=C(Nc1ccccc1N1CCN(C(=O)c2ccc(Cl)cc2)CC1)c1cc2ccccc2o1`, which viability is on record?
A: Its viability is 69.5%.

Q: Which viability does the source give for `O=C(CCC(=O)N(c1cccc(F)c1)C(C(=O)NC1CCCC1)c1ccncc1)Nc1cccnc1` (stereo not given) here?
A: Its viability is 100%.

Q: For `COc1ccc(S(=O)(=O)N2CCSC2c2ccccc2)cc1` (stereo not given), which viability is on record?
A: The viability was 82%.

Q: With `CCCOC(=O)C1[C@H]2C(=O)N(CCCOC)C[C@]23C=C[C@H]1O3` (stereo not given in full) as the molecule, how does the viability read?
A: The viability was 92.5%.

Q: Which viability does the source give for `COc1cc2c(cc1OC)C(C)N(C(=O)c1cc3n(n1)C(C(F)(F)F)CC(c1ccco1)N3)CC2` (stereo not given) here?
A: The viability was 108%.

Q: For `Cc1ccc(NC(=O)N2CCC(c3nc4c(nnn4Cc4cccc(Cl)c4)c(=O)[nH]3)CC2)cc1`, which viability is on record?
A: Its viability is 81.5%.

Q: With `Cc1nc(NCCNC(=O)c2ccco2)c2c(C)c(C)sc2n1` as the molecule, how does the viability read?
A: Its viability is 87.5%.

Q: For `Cc1c(NC(=O)CSc2nnc3sc4ccccc4n23)c(=O)n(-c2ccccc2)n1C`, which viability is on record?
A: Its viability is 94%.

Q: With `COc1ccc(-c2nnc3sc(-c4c(OC)cccc4OC)nn23)cc1` as the molecule, how does the viability read?
A: Its viability is 105%.

Q: For `COC(=O)c1ccccc1NC(=O)CSc1nnc(-c2ccncc2)o1`, which viability is on record?
A: Its viability is 98%.

Q: For `COc1ccc(Cl)cc1NC(=O)c1oc(C)nc1C`, which viability is on record?
A: The viability was 91%.

Q: With `CCOC(=O)CC(=O)Nc1c(C)cc(C)cc1C` as the molecule, how does the viability read?
A: The viability was 94.5%.

Q: With `O=S(=O)(c1ccccc1)c1nc(-c2ccco2)oc1NCCCN1CCOCC1` as the molecule, how does the viability read?
A: The viability was 91%.

Q: With `O=C(COC(=O)c1ccc(S(=O)(=O)Nc2ccccc2)cc1)NCCN1C(=O)CSC1=O` as the molecule, how does the viability read?
A: Its viability is 107%.

Q: For `Cc1cc(C)c(-c2cc(C(=O)Nc3c(C)n(C)n(-c4ccccc4)c3=O)[nH]n2)c(O)c1`, which viability is on record?
A: The viability was 99.5%.

Q: With `COc1ccc(-c2nnc(SCC(=O)N3CCCCC3)o2)cc1OC` as the molecule, how does the viability read?
A: The viability was 104%.

Q: With `Cc1cc(Br)ccc1NC(=O)CCN1C(=O)c2ccncc2C1=O` as the molecule, how does the viability read?
A: The viability was 104%.

Q: For `CC1=C(C(=O)N2CCCCC2)C2(CCC(C)CC2)OC1=O` (stereo not given), which viability is on record?
A: Its viability is 90%.

Q: Which viability does the source give for `CCCN(CCC)S(=O)(=O)c1ccc(C(=O)Nc2nnc(-c3cccc(OC)c3)o2)cc1` here?
A: The viability was 98.5%.

Q: Which viability does the source give for `CC(C)(C)c1cc(CCC(=O)N2CCNCC2)c(C(C)(C)C)cc1O` here?
A: Its viability is 106%.

Target: Receptor tyrosine-protein kinase erbB-2 (Homo sapiens) (UniProt P04626)
Assay: as above
Details: 18-24 h, at 10 µM, stronger effect = lower value

Receptor tyrosine-protein kinase erbB-2 (Homo sapiens), sequence (P04626 whole entry, looked up): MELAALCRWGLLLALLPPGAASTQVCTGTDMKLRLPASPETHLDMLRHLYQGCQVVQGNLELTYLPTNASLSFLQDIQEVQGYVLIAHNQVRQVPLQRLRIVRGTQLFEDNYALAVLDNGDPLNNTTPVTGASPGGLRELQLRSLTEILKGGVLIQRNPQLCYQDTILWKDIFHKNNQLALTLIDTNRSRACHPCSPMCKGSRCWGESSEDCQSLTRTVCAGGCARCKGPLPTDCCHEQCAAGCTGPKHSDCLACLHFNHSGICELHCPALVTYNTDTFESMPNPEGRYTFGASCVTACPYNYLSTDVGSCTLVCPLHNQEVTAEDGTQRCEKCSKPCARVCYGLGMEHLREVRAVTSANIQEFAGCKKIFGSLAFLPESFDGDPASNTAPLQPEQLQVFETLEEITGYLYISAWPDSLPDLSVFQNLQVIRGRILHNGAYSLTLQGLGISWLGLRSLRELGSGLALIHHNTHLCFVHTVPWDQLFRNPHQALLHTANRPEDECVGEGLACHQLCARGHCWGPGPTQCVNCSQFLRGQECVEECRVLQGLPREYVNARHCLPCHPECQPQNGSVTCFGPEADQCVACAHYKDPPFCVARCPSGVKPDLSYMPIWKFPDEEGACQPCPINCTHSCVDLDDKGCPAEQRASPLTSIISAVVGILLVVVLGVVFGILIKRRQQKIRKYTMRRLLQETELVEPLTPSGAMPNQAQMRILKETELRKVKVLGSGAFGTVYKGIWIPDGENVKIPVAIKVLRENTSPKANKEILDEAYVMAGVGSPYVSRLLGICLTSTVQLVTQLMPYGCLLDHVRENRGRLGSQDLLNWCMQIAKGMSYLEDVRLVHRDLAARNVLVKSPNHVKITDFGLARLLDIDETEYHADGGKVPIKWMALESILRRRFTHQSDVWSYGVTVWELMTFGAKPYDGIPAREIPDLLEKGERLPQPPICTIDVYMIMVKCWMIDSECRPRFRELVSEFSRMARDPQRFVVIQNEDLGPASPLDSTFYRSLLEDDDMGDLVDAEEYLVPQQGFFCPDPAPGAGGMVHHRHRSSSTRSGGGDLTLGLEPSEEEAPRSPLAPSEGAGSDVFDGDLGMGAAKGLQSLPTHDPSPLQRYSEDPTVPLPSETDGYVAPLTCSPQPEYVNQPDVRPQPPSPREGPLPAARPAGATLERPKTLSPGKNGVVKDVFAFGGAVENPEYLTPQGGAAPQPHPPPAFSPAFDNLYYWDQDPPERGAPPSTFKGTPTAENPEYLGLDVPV

Q: With `Cc1cc2c(c(=O)o1)C(Cc1ccccc1)C(C#N)=C(N)O2` (stereo not given) as the molecule, how does the Her2 level read?
A: The Her2 level was 96% (inactive).

Q: For `O=C(C1CC1)N1CCC(c2nc(-c3ccc(S(=O)(=O)NCC4CCCO4)cc3)no2)CC1` (stereo not given), which Her2 level is on record?
A: The Her2 level was 114% (inactive).

Q: Which Her2 level does the source give for `N#Cc1c(NC(=O)CSc2nc(N)cc(=O)[nH]2)sc2c1CCCCCC2` here?
A: The Her2 level was 90% (inactive).

Q: Which Her2 level does the source give for `O=C(NCCCNC1CCCCC1)c1ccc(/C=N/O)nc1` here?
A: The Her2 level was 96% (inactive).

Q: With `CCOC(=O)CNC(=O)CSc1ncnc2c1cnn2Cc1ccccc1` as the molecule, how does the Her2 level read?
A: Its Her2 level is 82.5% (inactive).

Q: For `CCn1nc(CC(=O)Nc2nnc(CC(=O)N3CCCCC3)s2)c2ccccc2c1=O`, which Her2 level is on record?
A: Its Her2 level is 102% (inactive).

Q: With `C/C(N)=C(/C#N)C(=O)COC(=O)c1cc(C)n(-c2ccc(F)cc2)c1C` as the molecule, how does the Her2 level read?
A: The Her2 level was 97.5% (inactive).

Q: For `COc1cc(CNc2ccc(N3CCOCC3)c(C(=O)O)c2)ccc1OCC(N)=O`, which Her2 level is on record?
A: Its Her2 level is 102% (inactive).

Q: Which Her2 level does the source give for `Cc1oc(C(=O)O)cc1CSCc1cc(C(=O)O)c(C)o1` here?
A: The Her2 level was 94.5% (inactive).

Q: For `c1ccc(CN2C3=NCCCN3c3ccccc32)cc1`, which Her2 level is on record?
A: Its Her2 level is 84% (inactive).

Q: For `COc1ccc(OC)c(NC(=O)CSc2nc3ccccc3c(=O)n2CCNC(C)=O)c1`, which Her2 level is on record?
A: Its Her2 level is 108% (inactive).

Q: For `Cc1cccc(CS(=O)(=O)Cc2ccc(C(=O)NCC3CCCO3)o2)c1` (stereo not given), which Her2 level is on record?
A: Its Her2 level is 108% (inactive).

Q: With `COc1ccccc1N1CCN(C(=O)c2oc3cc(C)c(C)cc3c2C)CC1` as the molecule, how does the Her2 level read?
A: Its Her2 level is 104% (inactive).

Q: Which Her2 level does the source give for `COc1cccc(NC(=O)COC(=O)c2ccco2)c1` here?
A: The Her2 level was 94% (inactive).

Q: With `COCCNC(=O)c1c(N)n(CCC2=CCCCC2)c2nc3ccccc3nc12` as the molecule, how does the Her2 level read?
A: The Her2 level was 92% (inactive).

Q: With `Cc1ccccc1C(=O)Nc1c(C(=O)N2CCCC2)cnn1-c1ccccc1` as the molecule, how does the Her2 level read?
A: Its Her2 level is 79% (inactive).

Q: With `O=C(Cn1cnc2c(nnn2Cc2ccc(Cl)cc2)c1=O)NCC1CCCO1` (stereo not given) as the molecule, how does the Her2 level read?
A: Its Her2 level is 78% (inactive).

Q: With `Cc1nc2ncnn2c(N2CCC(C(=O)NC3CCCC3)CC2)c1Cc1ccccc1` as the molecule, how does the Her2 level read?
A: The Her2 level was 95% (inactive).

Q: For `COCCn1nnnc1C(C(C)C)N1CCN(C(=O)c2ccco2)CC1` (stereo not given), which Her2 level is on record?
A: Its Her2 level is 112% (inactive).

Q: With `CCOc1cc(-c2nc3ccccn3c2NCC2CCCO2)ccc1O` (stereo not given) as the molecule, how does the Her2 level read?
A: Its Her2 level is 111% (inactive).

Q: With `O=C(Nc1ccccc1N1CCN(C(=O)c2ccc(Cl)cc2)CC1)c1cc2ccccc2o1` as the molecule, how does the Her2 level read?
A: The Her2 level was 79.5% (inactive).

Q: With `O=C(CCC(=O)N(c1cccc(F)c1)C(C(=O)NC1CCCC1)c1ccncc1)Nc1cccnc1` (stereo not given) as the molecule, how does the Her2 level read?
A: Its Her2 level is 95.5% (inactive).

Q: For `COc1ccc(S(=O)(=O)N2CCSC2c2ccccc2)cc1` (stereo not given), which Her2 level is on record?
A: The Her2 level was 90.5% (inactive).

Q: For `CCCOC(=O)C1[C@H]2C(=O)N(CCCOC)C[C@]23C=C[C@H]1O3` (stereo not given in full), which Her2 level is on record?
A: Its Her2 level is 85% (inactive).

Q: For `COc1cc2c(cc1OC)C(C)N(C(=O)c1cc3n(n1)C(C(F)(F)F)CC(c1ccco1)N3)CC2` (stereo not given), which Her2 level is on record?
A: Its Her2 level is 68.5% (inactive).

Q: With `Cc1ccc(NC(=O)N2CCC(c3nc4c(nnn4Cc4cccc(Cl)c4)c(=O)[nH]3)CC2)cc1` as the molecule, how does the Her2 level read?
A: Its Her2 level is 76.5% (inactive).

Q: With `Cc1nc(NCCNC(=O)c2ccco2)c2c(C)c(C)sc2n1` as the molecule, how does the Her2 level read?
A: The Her2 level was 81% (inactive).

Q: For `Cc1c(NC(=O)CSc2nnc3sc4ccccc4n23)c(=O)n(-c2ccccc2)n1C`, which Her2 level is on record?
A: The Her2 level was 92.5% (inactive).

Q: Which Her2 level does the source give for `COc1ccc(-c2nnc3sc(-c4c(OC)cccc4OC)nn23)cc1` here?
A: The Her2 level was 93.5% (inactive).

Q: With `COC(=O)c1ccccc1NC(=O)CSc1nnc(-c2ccncc2)o1` as the molecule, how does the Her2 level read?
A: Its Her2 level is 81.5% (inactive).

Q: With `COc1ccc(Cl)cc1NC(=O)c1oc(C)nc1C` as the molecule, how does the Her2 level read?
A: Its Her2 level is 71.5% (inactive).

Q: For `CCOC(=O)CC(=O)Nc1c(C)cc(C)cc1C`, which Her2 level is on record?
A: Its Her2 level is 90.5% (inactive).

Q: Which Her2 level does the source give for `O=S(=O)(c1ccccc1)c1nc(-c2ccco2)oc1NCCCN1CCOCC1` here?
A: The Her2 level was 100% (inactive).

Q: For `O=C(COC(=O)c1ccc(S(=O)(=O)Nc2ccccc2)cc1)NCCN1C(=O)CSC1=O`, which Her2 level is on record?
A: The Her2 level was 108% (inactive).

Q: With `Cc1cc(C)c(-c2cc(C(=O)Nc3c(C)n(C)n(-c4ccccc4)c3=O)[nH]n2)c(O)c1` as the molecule, how does the Her2 level read?
A: The Her2 level was 98% (inactive).

Q: With `COc1ccc(-c2nnc(SCC(=O)N3CCCCC3)o2)cc1OC` as the molecule, how does the Her2 level read?
A: Its Her2 level is 104% (inactive).

Q: Which Her2 level does the source give for `Cc1cc(Br)ccc1NC(=O)CCN1C(=O)c2ccncc2C1=O` here?
A: The Her2 level was 113% (inactive).

Q: Which Her2 level does the source give for `CC1=C(C(=O)N2CCCCC2)C2(CCC(C)CC2)OC1=O` (stereo not given) here?
A: Its Her2 level is 102% (inactive).

Q: For `CCCN(CCC)S(=O)(=O)c1ccc(C(=O)Nc2nnc(-c3cccc(OC)c3)o2)cc1`, which Her2 level is on record?
A: The Her2 level was 89% (inactive).

Q: For `CC(C)(C)c1cc(CCC(=O)N2CCNCC2)c(C(C)(C)C)cc1O`, which Her2 level is on record?
A: The Her2 level was 85.5% (inactive).
